RE007 growth inh – less growth of the S. pombe RE007 Vpr strain. S. pombe RE007 Vpr strain, BacTiter-Glo ATP luminescence, 24 h. Potency, µM (highest dose often 92.2 µM), for the others: top-dose activity change, negative = less growth, usual class: inhibitors. hit rate 0.21% among 360,000. AID 651644; active = well fitted falling curve with a large enough effect; inconclusive = small, poorly fitted or top-dose-only effect; inactive = no such curve, though single readings can be large or run the other way; note: nearly all actives have a fitted effect of over 50% in size
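Fission yeast RE007 carrying one integrated HIV-1 vpr copy, seeded at OD 0.01 in PMG+AL medium with 23 nL pinned compound. Grown 24 h at 30 degrees; viability read by BacTiter-Glo luminescence after 5 min.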
LmPK inh – LmPK (Leishmania mexicana) enzyme inhibition. hit rate 0.37% among 290,000. Potency, µM (highest dose often 57.5 µM), for the others: top-dose activity change, negative = inhibition, actives largely listed as inhibitors. AID 1721. Q27686. purified LmPK, Kinase-Glo ATP luminescence, 1 h
Target sequence (Q27686 whole entry, looked up): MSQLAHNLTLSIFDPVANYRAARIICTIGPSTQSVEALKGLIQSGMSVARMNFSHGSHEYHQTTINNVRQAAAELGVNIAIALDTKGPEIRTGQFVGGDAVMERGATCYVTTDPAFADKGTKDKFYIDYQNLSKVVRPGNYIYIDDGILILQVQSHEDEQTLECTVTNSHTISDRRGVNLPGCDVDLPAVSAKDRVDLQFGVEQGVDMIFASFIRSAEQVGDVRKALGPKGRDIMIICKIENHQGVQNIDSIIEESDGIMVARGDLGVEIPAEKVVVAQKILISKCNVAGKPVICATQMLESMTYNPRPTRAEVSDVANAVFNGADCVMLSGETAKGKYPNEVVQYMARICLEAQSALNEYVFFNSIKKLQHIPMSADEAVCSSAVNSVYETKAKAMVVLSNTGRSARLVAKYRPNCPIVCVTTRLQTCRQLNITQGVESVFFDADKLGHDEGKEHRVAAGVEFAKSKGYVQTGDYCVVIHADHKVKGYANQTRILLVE
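0.1 nM LmPK, 0.5 mM PEP, 0.1 mM ADP; 50 mM imidazole pH 7.2, 7 mM MgCl2, 50 mM KCl; 1 h RT. Kinase-Glo luminescence readout, normalized to no-enzyme (full inhibition) and uninhibited wells.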
Sm TGR inh – inhibitors of Schistosoma mansoni thioredoxin glutathione reductase; AID 485364; hit rate 3% among 360,000; purified TGR, DTNB reduction, TNB absorbance 405 nm; Q962Y6; Potency, µM (highest dose often 114 µM), without a hit: at the highest dose activity change, negative = inhibition, usual class: inhibitors; note: nearly all actives have a fitted effect of over 60% in size
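Kinetic colorimetric format: TGR-catalysed, NADPH-driven DTNB reduction monitored via TNB absorbance. Enzyme dispensed at 20 nM; compound exposure 15 min at room temperature before reaction start.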
AMA1 RON2 block – AMA1-RON2 (P. falciparum) interaction inhibition. AlphaScreen AMA1-biotinylated RON2 peptide binding. Potency, µM (titrated, usually from 58.2 µM), without a hit: at the top dose activity change, negative = inhibition, most hits filed as inhibitors. hit rate 0.2% among 360,000;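 note: 0% = vehicle wells and -100% = peptide control; nearly all actives have a fitted effect of over 45% in size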
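AMA1 (3D7) with his tag at 25 nM final met compounds first, then biotinylated RON2 peptide at 25 nM; detection used donor plus acceptor beads, 10 µg/mL apiece, read by AlphaScreen after 30 min at room temperature.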
Tb PYK inh – blocks Trypanosoma brucei pyruvate kinase. TbPYK enzyme, Kinase-Glo Plus ATP luminescence, 45 min. hit rate 0.12% among 410,000. Potency, µM (top dose mostly 76.8 µM), for inactives: top-dose activity, negative = inhibition, most hits filed as inhibitors. AID 624173. Q57TT1; note: nearly all actives have a fitted effect of over 50% in size
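Luminescence from Kinase-Glo Plus, added after a 45-minute room-temperature reaction, served as the end-point read-out. The enzyme and substrate were preincubated with compound before ADP (130 uM final) initiated turnover. Concentration-effect curves came from normalized qHTS data.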
Numbers without * were called inactive; ? = inconclusive; nt = no result shown; [ ] = another dose, or the depositor's remark. Only some compounds are listed: those with a hit (about 3.2% of all), similar ones and a draw of the others. Unless noted, calls come from the whole dose curve; as a rule, active = well fitted curve in the direction sought with a large enough effect; inconclusive = small, poorly fitted or top-dose-only effect, or another doubt; inactive = no such curve, though single readings can be large; an effect the other way counts as inactive or inconclusive. Unless noted, % is set by controls: 0 for no effect and ±100 for the full control effect; potency is the fitted concentration of half-maximal effect.

SMILES | RE007 growth inh | LmPK inh | Sm TGR inh | AMA1 RON2 block | Tb PYK inh
COc1ccc(CCN(/C=C2\Sc3ccccc3C2=O)C(C)=O)cc1OC | -15% | 6% | -20% | 40% | -13%
COC(C/C=C/C(=O)COCc1ccccc1)OC | -13% | 2% | 16µM* | 2% | -2%
CCOC(=O)c1cc(-c2ccco2)nc2c1c(C)nn2-c1ccccc1 | 9% | 3% | 8.9µM* | 9% | -2%
COc1ccc(OC)c(C2CC(=O)N3CN(c4ccc(C)c(Cl)c4)CSC3=C2C#N)c1 (stereo not drawn) | -8% | 8% | 20µM* | 5% | ?
CCC1(c2ccccc2)NC(=O)N(CC(=O)NC2CCCC2)C1=O (stereo not drawn) | -9% | nt | -2% | -2% | 1%
CCN(CC)c1nc2c(S(=O)(=O)c3ccc(C)cc3)nnn2c2ccsc12 | nt | nt | 8% | nt | -3%
CCC(C)NC(=O)/C(=C/c1ccco1)c1ccccc1 (stereo not drawn) | -25% | 8% | 10µM* | -3% | -5%
COc1cc(Nc2ncc3c(n2)CCN(Cc2cc(F)cc(F)c2)C3)cc(OC)c1 | nt | nt | -7% | nt | 1%
Cc1cc(C)nc(NS(=O)(=O)c2ccc(NC(=S)NC(=O)C(C)(C)C)cc2)n1 | -22% | 3% | ? | -5% | 4%
CCCn1c(/C=C/c2ccco2)nc2ccccc21 | -4% | -13% | 20µM* | 0% | 24%
COc1ccc(S(=O)(=O)N2N=C(c3cccc(NS(C)(=O)=O)c3)CC2c2ccco2)cc1 (stereo not drawn) | 3% | -5% | 22µM* | 0% | -19%
Oc1ccc(-c2nc3ccccc3s2)c(O)c1 | -16% | ? | 1% | 0% | -10%
Nc1cccc(-c2nc3ccc(N)cc3s2)c1 | -24% | 13µM* | 10% | 11% | ?
O=C1C(=O)c2c(C(=O)c3ccccc3)coc2-c2ccccc21 | 11µM* | 2% | ? | -11% | -4%
CCc1nc2ccc(C(=O)NCCc3ccc(OC)c(OC)c3)cc2nc1CC | 3% | 12% | -3% | 3% | -2%
Cc1cccc(-n2c(CNC(=O)c3ccc(S(=O)(=O)N4CCCCC4)cc3)n[nH]c2=S)c1 | 5% | 10% | -3% | 68% | 7.9µM*
N/C(=N\OC(=O)c1cccc(Cn2cc(C(F)(F)F)ccc2=O)c1)c1ccc(Cl)cc1 | 1% | 7% | 4% | -20% | 2%
CC(C)OC(=O)c1c(NC(=O)C2CC=CCC2C(=O)O)sc2c1CCCCC2 (stereo not drawn) | -11% | -2% | -23% | 15% | -13%
Cc1cc(C(c2ccc(C)o2)c2ccc(C)o2)c(O)c([N+](=O)[O-])c1 | -25% | 2% | 45µM* | -19% | -11%
COc1ccc(CNCc2c(C(=O)O)n(Cc3ccc(F)cc3)c3cc(C)ccc23)cc1OC | nt | nt | 8% | nt | 5%
Cc1nc2nc(-c3ccc(Cl)cc3)cn2nc1C | -14% | ? | -36% | -4% | -3%
COc1cc(-c2nnc(SCCOc3ccc(Cl)cc3C)o2)cc(OC)c1OC | nt | nt | -1% | nt | 0%
O=C(NC(=S)Nc1ccccc1O)c1ccc(-c2ccc(Cl)cc2)o1 | 25% | 3% | -33% | 61% | -7%
c1coc(-c2nnc(-c3ccco3)nn2)c1 | 14µM* | ? | 4µM* | 16µM* | -23%
O=C(NC1(C(F)(F)F)Oc2ccccc2O1)N1CCCC1 | 8% | 0% | 40µM* | 2% | 5%
SMILES | RE007 growth inh | LmPK inh | Sm TGR inh | AMA1 RON2 block | Tb PYK inh
Cc1c(Cl)cccc1NS(=O)(=O)c1ccc2[nH]cc(C(=O)NC3CCCC3)c(=O)c2c1 | nt | nt | -6% | nt | -6%
COc1cc(/C=C2/C(=O)N(c3ccc(C(=O)O)cc3)N=C2C)cc(OC)c1O | -16% | ? | 10µM* | -3% | ?
COc1ccccc1OCC(=O)NCC1(N(C)C)CCCCC1 | nt | nt | 10% | nt | 2%
COc1ccc(N2CCN(C(=O)c3cn(C4CCCC4)c(=O)c4c3c3ccccc3n4C)CC2)cc1 | -5% | 12% | -20% | 14µM* | -6%
CCOC(=O)Cn1cccc1-c1nc(-c2ccc(OC)cc2)c(-c2ccc(OC)cc2)s1 | nt | nt | nt | nt | 4%
O=C1NN(c2ccc(F)cc2)C(=O)/C1=C\C=C\c1ccco1 | -9% | -5% | ? | -8%[11.6 µM] | -10%
CCCN(C(=O)CCc1nc(-c2ccc(C)cc2)no1)c1ccc(OCC)cc1 | nt | nt | 10% | nt | 1%
CCOC(=O)Cc1csc(NC(=O)/C=C/c2ccc(Br)o2)n1 | -14% | -1% | 10µM* | 2% | -1%
CCC(C(=O)n1cccc1C#N)c1ccccc1C (stereo not drawn) | 0% | nt | 50µM* | 8% | 4%
NC(=O)C1=C[C@H](c2ccc(Br)cc2)C[C@H](OCc2ccc(CO)cc2)O1 | 4% | 6% | -31% | -4% | -5%
Cc1nc(NC(=O)c2ccccc2)sc1C1(C)CC(c2c(Cl)cccc2Cl)=NO1 (stereo not drawn) | -4% | 4% | 32µM* | 27% | 4%
COc1ccccc1N1CCN(C(=O)CSc2nc(-c3ccc(C(C)C)cc3)no2)CC1 | nt | nt | -11% | nt | -1%
Brc1ccc(-c2ccc(CNCc3ccccn3)o2)cc1 | -12% | -4% | 40µM* | -2% | -18%
CCCSS/C(CCO)=C(/C)N(C=O)Cc1cnc(C)nc1N | nt | nt | nt | nt | 3%
FC(F)(F)c1cc(-c2ccco2)nc(NCc2ccccc2)n1 | -12% | -1% | 18µM* | 29% | 1%
O=C(C1=C(O)C(=O)N(CCN2CCOCC2)C1c1ccc(F)cc1)c1cc2ccccc2o1 (stereo not drawn) | -10% | 9% | 28µM* | -4% | 0%
CCOc1ccc(C2CC(=O)Nc3nc(SCc4ccccc4C)[nH]c(=O)c32)cc1OC (stereo not drawn) | nt | nt | 0% | nt | -8%
CCS(=O)(=O)N1CC(=O)N(c2ccc(C)c(C)c2)C(C)(C(=O)NC2CCCCC2)C1 (stereo not drawn) | nt | nt | 8% | nt | 2%[15.4 µM]
CC(C)(C)c1ccc(C(=O)CCCSC2=C(C#N)C(c3ccco3)C3=C(CCCC3=O)N2)cc1 (stereo not drawn) | 5% | 3% | 40µM* | -5% | -7%
O=C(c1ccc2c(c1)N(Cc1ccc(Cl)cc1)C(=O)c1ccccc1S2=O)N1CCN(c2ccccc2F)CC1 (stereo not drawn) | nt | nt | -1% | nt | -3%
O=C1C(c2ccccc2)=[N+]([O-])c2ccccc21 | ? | nt | ? | 13µM* | 0%
CCCn1c(SCC(=O)Nc2ccccc2OC)nnc1-c1ccco1 | 13% | -5% | 4% | 8% | 0%
COc1ccc(CC(=O)Nc2c3c(nn2C(C)(C)C)CS(=O)(=O)C3)cc1OC | -15% | -2% | 35µM* | -30% | 0%
Cc1ccccc1OCCSc1nc2ccc(NC(=O)c3cccs3)cc2s1 | nt | nt | 3% | nt | 0%
CCc1cc(C(c2ccc(F)cc2)N2CCOCC2)c(NC(=O)c2ccccc2)s1 (stereo not drawn) | 11% | 0% | 4µM* | -1% | 3%
COc1ccc(Cn2nnnc2C(c2ccncc2)N2CCOCC2)cc1 (stereo not drawn) | 4% | 6% | 25µM* | 4% | -1%
